According to PubChem BioAssay AID1224921 (Broad Institute, 2016):
Hit rate of the full screen: of about 1,400 compounds, about 350 (25%) were called active. Another 2% or so got no clear call; they are omitted. No rule for the calls is given here. Not all results are given here. Measured potencies and affinities stand elsewhere.

Test: inhibitors of Clostridioides difficile proliferation – 4-point retest, confirmation (AID 1224921);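 also: plate controls were DMSO wells for no effect and levofloxacin 16 µg/mL wells for full effect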
Conditions: Clostridioides difficile clinical isolate growth, OD600, 24 h, stronger effect = lower value; at 30 µM unless noted

Max activity, inactive:
COc1cccc(C#Cc2ccc([C@H]3[C@@H](CO)N(C(=O)C4CCC4)[C@H]3C#N)cc2)c1 29% [at 8 µM], COc1ccccc1C#Cc1ccc([C@@H]2[C@@H](C#N)N(C(=O)C3CCCCC3)[C@H]2CO)cc1 30.9%, N#C[C@H]1[C@@H](c2ccc(C#Cc3ccccc3F)cc2)[C@@H](CO)N1C(=O)C1CCC1 -4.04%, COc1ccccc1C#Cc1ccc([C@H]2[C@@H](CO)N(C(=O)C3CC3)[C@H]2C#N)cc1 12.6%, N#C[C@@H]1[C@@H](c2ccc(C#Cc3cccc(F)c3)cc2)[C@H](CO)N1C(=O)C1CCC1 24.5% [at 0.5 µM], COc1cccc(C#Cc2ccc([C@@H]3[C@@H](C#N)N(C(=O)C4CCCCC4)[C@H]3CO)cc2)c1 32.5%, COc1ccccc1C#Cc1ccc([C@H]2[C@@H](C#N)N(C(=O)C3CCC3)[C@H]2CO)cc1 29.5% [at 8 µM], COc1ccccc1C#Cc1ccc([C@@H]2[C@@H](CO)N(C(=O)C3CCCCC3)[C@H]2C#N)cc1 12.6% [at 1.95 µM], C[C@H](C(=O)N(C)C[C@@H]1OCc2ccccc2-c2ccccc2C(=O)N([C@H](C)CO)C[C@H]1C)c1ccccc1 -11.2% [at 1.95 µM], CCCC(=O)Nc1ccc2c(c1)C(=O)N(C)C[C@@H](OC)[C@H](C)CN(Cc1ccccc1)[C@@H](C)CO2 26.7%, O=C(C[C@H]1CC[C@H](NC(=O)C2CCOCC2)[C@@H](CO)O1)Nc1nccs1 -4.31% [at 1.95 µM], C[C@H]1CN([C@@H](C)CO)S(=O)(=O)c2ccc(C#Cc3ccc(F)cc3)cc2O[C@@H]1CN(C)S(C)(=O)=O -17.5% [at 1.95 µM], CCCC#Cc1ccc2c(c1)O[C@H](CN(C)Cc1ccncc1)[C@H](C)CN([C@@H](C)CO)S2(=O)=O -13.4% [at 8 µM], CCCC(=O)Nc1ccc2c(c1)OC[C@@H](C)N(C(=O)c1ccccc1F)C[C@@H](C)[C@H](OC)CN(C)C2=O -11% [at 1.95 µM], CO[C@@H]1CN(C)C(=O)c2cc(NC(=O)c3cccc(F)c3)ccc2OC[C@@H](C)N(C(C)=O)C[C@@H]1C 7.72%, C[C@@H]1CN([C@H](C)CO)C(=O)c2ccccc2-c2ccccc2CO[C@H]1CN(C)S(=O)(=O)c1ccc(Cl)cc1 34.1%, CCCN1C[C@H](C)[C@H](OC)CN(C)C(=O)c2cc(NC(=O)Nc3cccc(OC)c3)ccc2OC[C@@H]1C 17.5% [at 35 µM]
